{"source": "PubChem BioAssay (NCATS)", "note": "Several values for one entry are separate records, joined by “and”; a condition that tells them apart may be missing. Identical values can stand only once. Inconclusive results are not listed. Unmarked numbers belong to inactive results. Activity calls are given as the source filed them. The call rests on the fitted dose curve; in most records, active means well fitted inhibition curve with a large enough effect; inconclusive means small, poorly fitted or top-dose-only effect; inactive means flat fitted curve, though single readings scatter. Potency means the concentration at half of the fitted maximal effect."}
{"tested_on": "Zika virus NS2B-NS3 protease", "assay": "Primary screen GU AMC qHTS for Zika virus inhibitors (AID 1347154); further: nearly all actives have a fitted effect of over 70% in size;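 on activity change, negative = inhibition: 0% = no-inhibitor control and -100% = no-enzyme control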", "conditions": "Zika NS2B-NS3 unlinked protease, AMC fluorogenic substrate; series mostly up to 54.1 µM; activity change, negative = inhibition: at the top concentration", "excerpt": "Avindra Nath, Ph.D., National Institute of Neurological Disorders and Stroke (NINDS), Bethesda, MD\nRadhakrishnan Padmanabhan, Ph.D., Georgetown University (GU), Washington D.C.\nZika Virus causes congenital defects, including microcephaly and is associated with Guillain-Barre syndrome, eningoencephalitis and myelitis in infected adult. […] Using a target-based approach, we hope to establish a screening paradigm to uncover novel, cell-active NS2B-NS3 protease (Zika Virus) specific inhibitors from NCATS' collection of small molecules using qHTS.\nEarly Translation Branch (ETB)\nNational Center for Advancing Translational Sciences (NCATS), Rockville, MD\nNational Institute of Health (NIH), Bethesda, Maryland\nPadmanabhan lab provided the NS2B hydrophilic domain and NS3 protease domain in a noncovalent complex used for the unlinked assay. Control compound aprotinin is obtained from Thermo Scientific (#78432; Waltham, Massachusetts). NS2B-NS3 AMC substrate (Bz-Nle-Lys-Arg-Arg-AMC; Nle-KRR-AMC) purchased from Bachem (#I-1995; Torrance, CA). Ac-VKTGKR-AMC purchased from Genscript or Bachem, Ac-FAAGKR-AMC purchased from Genscript, Ac-GLVKRR-AMC purchased from Genscript, Ac-LKKR-AMC purchased from Genscript.\nGU AMC unlinked NS2B-NS3 protease qHTS protocol\nBriefly, 3 microL of Zika virus unlinked NS2B-NS3 protease (25 nM for linked final concentration), in assay buffer (10 mM Tris-HCl pH 8.0 with 0.01% Tween 20) was dispensed into a 1,536-well solid-bottom black plate (Greiner Bio One, Monroe, NC). […] Plates were then read immediately on a ViewLux High-throughput CCD imager (PerkinElmer, Waltham, MA) equipped with standard UV fluorescence optics (340(30) nm excitation, 450(20) nm emission) then incubated (room temperature, protected from light) for 15 minutes (~20% conversion). The change in fluorescence intensity over the 15-minute reaction period was normalized against no-inhibitor and no-enzyme controls and the resulting percent inhibition data were fitted to a 4-parameter Hill equation. Aprotinin was used as the intraplate control.", "units": {"activity change, negative = inhibition": "%"}}
{"smiles": "C[C@@H]1CN(Cc2ccc(F)cc2)[C@@H](C)CN1C(=O)c1cc2c(C(=O)C(=O)N(C)C)cn(C)c2cc1Cl", "activity change, negative = inhibition": 6.07}
{"smiles": "Cc1cnc(Nc2ccc(OCCN3CCCC3)cc2)nc1Nc1cccc(S(=O)(=O)NC(C)(C)C)c1", "activity change, negative = inhibition": 4.47}
{"smiles": "CNC[C@H](O)c1cccc(O)c1", "Potency": "inactive"}
{"smiles": "COc1ccccc1[C@H](c1cccc2ccccc12)[C@@](C)(C#N)C(=O)N1CCC(c2cccc(C(F)(F)F)c2)CC1", "activity change, negative = inhibition": 1.81}
{"smiles": "COc1ccc(-c2oc3cc(OC)ccc3c2C(=O)c2ccc(C#N)cc2)cc1", "activity change, negative = inhibition": 2.14}
{"smiles": "CCCS(=O)(=O)Nc1ccc(F)c(C(=O)c2c[nH]c3ncc(Cl)cc23)c1F", "activity change, negative = inhibition": -7.04}
{"smiles": "COc1cc(Nc2ncc3c(n2)-c2ccc(Cl)cc2C(c2c(F)cccc2OC)=NC3)ccc1C(=O)O", "activity change, negative = inhibition": -10.5}
{"smiles": "OCCC#Cc1nc(-c2ccc(F)cc2)c(-c2ccncc2)n1CCCc1ccccc1", "activity change, negative = inhibition": 92.8}
{"smiles": "Nc1cccc(S(=O)(=O)N2CCCN(S(=O)(=O)c3ccc4c(c3)OCCO4)CC2)c1", "activity change, negative = inhibition": -13.6}
{"smiles": "CC(C)(N)C(=O)N[C@H](COCc1ccccc1)C(=O)N1CCC2(CC1)CN(S(C)(=O)=O)c1ccccc12", "activity change, negative = inhibition": 1.19}
{"smiles": "Nc1nccc(-c2ccc3noc(-c4ccc(Cl)cc4)c3c2)n1", "activity change, negative = inhibition": -1.98}
{"smiles": "C[C@]12CCC(=O)C=C1CC[C@@H]1[C@@H]2[C@@H](O)C[C@@]2(C)[C@H]1CC[C@]2(O)C(=O)CO", "activity change, negative = inhibition": -3.88}
{"smiles": "Cc1cn[nH]c1", "Potency": "inactive"}
{"smiles": "Clc1ccc(Nc2nnc(Cc3ccncc3)c3ccccc23)cc1", "Potency": "inactive"}
{"smiles": "Nc1ccc(S(=O)(=O)Nc2ccnn2-c2ccccc2)cc1", "Potency": "inactive"}
{"smiles": "CCn1c(-c2nonc2N)nc2c(C#CC(C)(C)O)ncc(OC[C@H]3CCCNC3)c21", "activity change, negative = inhibition": -8.81}
{"smiles": "NC(=O)C1CCCc2c1[nH]c1ccc(Cl)cc21", "note": "(stereo not given)", "activity change, negative = inhibition": -6.44}
{"smiles": "COc1ccc2c3n(c(=NC(=O)c4cccnc4)nc2c1OC)CCN3", "activity change, negative = inhibition": 18.1}
{"smiles": "Clc1cccc(Cl)c1NC1=NCCN1", "Potency": "inactive"}
{"smiles": "C#Cc1cccc(Nc2ncnc3cc(OCCOC)c(OCCOC)cc23)c1", "activity change, negative = inhibition": 7.58}
{"smiles": "Nc1nc2c(ncn2COCCO)c(=O)[nH]1", "Potency": "inactive"}
{"smiles": "Cc1c(CN2CCN(C(=O)C(C)C)CC2)sc2c(N3CCOCC3)nc(-c3cnc(N)nc3)nc12", "activity change, negative = inhibition": 10.4}
{"smiles": "C[C@]1(c2nc3c(C(N)=O)cccc3[nH]2)CCCN1", "activity change, negative = inhibition": -14.2}
{"smiles": "N#CC[C@H](C1CCCC1)n1cc(-c2ncnc3[nH]ccc23)cn1", "Potency": "24.1 µM (active)"}
{"smiles": "CCCc1nc2c(C)cc(-c3nc4ccccc4n3C)cc2n1Cc1ccc(-c2ccccc2C(=O)O)cc1", "activity change, negative = inhibition": -7.88}
{"smiles": "NC(=O)c1cnccn1", "Potency": "inactive"}
{"smiles": "CCCn1c(=O)c2[nH]c(C34CC5CC3C[C@@H](C5)C4)nc2n(CCC)c1=O", "activity change, negative = inhibition": 5.79}
{"smiles": "c1ccc([C@H]2CN3CCSC3=N2)cc1", "Potency": "inactive"}
{"smiles": "Cc1ccc(N(CC2=NCCN2)c2cccc(O)c2)cc1", "Potency": "inactive"}
{"smiles": "Cc1c(CCOc2ccc(C(=O)O)cc2)c2cc(Cl)ccc2n1C(c1ccccc1)c1ccccc1", "activity change, negative = inhibition": -9.75}
{"smiles": "CN(C(=O)c1ccc(F)cc1C(F)(F)F)C1CCN(c2nnc(-c3ccnn3C)c3ccccc23)CC1", "activity change, negative = inhibition": -9.84}
{"smiles": "COc1ccc(-c2ccc3c(N4CCOCC4)nc(N4C[C@@H](C)O[C@@H](C)C4)nc3n2)cc1CO", "Potency": "19.2 µM (active)"}
{"smiles": "CCCC(CCC)C(=O)O", "Potency": "inactive"}
{"smiles": "COc1ccc(CCN2CCN(CCCc3ccccc3)CC2)cc1OC", "activity change, negative = inhibition": -2.61}
{"smiles": "NC[C@H](O)c1ccc(O)c(O)c1", "Potency": "10.2 µM (active) and 11.9 µM (active)"}
{"smiles": "O=C1CCc2cc(OCCCCc3nnnn3C3CCCCC3)ccc2N1", "Potency": "inactive"}
{"smiles": "Cc1n[nH]c(C)c1Cc1sc2c(c1C(=O)N1C[C@H](O)CO1)c(=O)n(C)c(=O)n2CC(C)C", "activity change, negative = inhibition": 8.75}
{"smiles": "COc1cc2nccc(Oc3ccc(NC(=O)NC4CC4)c(Cl)c3)c2cc1C(N)=O", "activity change, negative = inhibition": -12.1}
{"smiles": "CC(C)(C)NCC(O)c1ccc(O)c(CO)c1", "note": "(stereo not given)", "Potency": "inactive"}
{"smiles": "OC(CN1CCC(Cc2ccc(F)cc2)CC1)c1ccc(Cl)cc1", "note": "(stereo not given)", "Potency": "inactive"}
